Measurements reported in publication PMC4666376, “Characterisation of aptamer–target interactions by branched selection and high-throughput sequencing of SELEX pools”.

biological target: PAI-1 wild type, active (human, UniProt P05121 24-402); assay: branched SELEX with high-throughput sequencing; PAI-1 immobilised on polyclonal anti-PAI-1 antibody; HBS (10 mM HEPES pH 7.4, 140 mM NaCl), 2 mM MgCl2, 2 mM CaCl2, 0.1% BSA; RNA pool 100 nM; PAI-1 captured on antibody-coated wells; 45 min; binding temperature not stated (PAI-1 capture at room temperature); high values mean tight binding; settings: protein: recombinant; tags: N-terminal His6; structured_RNA; 2'-F pyrimidines;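 note: Pool frequency after one selection round with this target divided by frequency before selection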
Sequence (P05121 24-402): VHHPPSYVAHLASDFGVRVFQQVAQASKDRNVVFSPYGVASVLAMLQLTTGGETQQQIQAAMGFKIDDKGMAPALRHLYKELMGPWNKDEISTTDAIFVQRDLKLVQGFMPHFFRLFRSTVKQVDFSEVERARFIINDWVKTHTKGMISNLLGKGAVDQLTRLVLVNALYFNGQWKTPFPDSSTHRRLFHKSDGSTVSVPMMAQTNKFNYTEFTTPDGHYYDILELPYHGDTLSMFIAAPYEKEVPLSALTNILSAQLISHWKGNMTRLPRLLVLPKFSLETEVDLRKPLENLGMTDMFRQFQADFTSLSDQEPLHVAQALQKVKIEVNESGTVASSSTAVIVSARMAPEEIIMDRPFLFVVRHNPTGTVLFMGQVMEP

Sequence | binding signal
GGGGCCACCAACGACAUUCCGUCCGUGUUCAGUUAACACGCAUGUGUUUUGUGGUUGAUAUAAAUAGUGCCCAUGGAUC | 1.36 enrichment factor
GGGGCCACCAACGACAUUGUCGUAGGCAGAUAGAUUAUAUCCGCUGACCAGUGUUGAUAUAAAUAGUGCCCAUGGAUC | 2.25 enrichment factor
GGGGCCACCAACGACAUUCAACGUGCACUGUAGCUGUACAAAGCGACCAACGUUGAUAUAAAUAGUGCCCAUGGAUC | 6.23 enrichment factor
GGGGCCACCAACGACAUUGACUAGACAUGAUGUUGCAUGUCACCAUGUAAAAUGUUGAUAUAAAUAGUGCCCAUGGAUC | 0.92 enrichment factor
GGGGCCACCAACGACAUUUCAUAACGUAGACUGUCUGAGUCGAUCAGAGUGUUGUUGAUAUAAAUAGUGCCCAUGGAUC | 1.68 enrichment factor
GGGGCCACCAACGACAUUCUCGAGAGAGACCUUCCUCGUUAUACGGGGAGUUCGUUGAUAUAAAUAGUGCCCAUGGAUC | 0.56 enrichment factor
